Holding throughout (assay): DAPPL (digital affinity profiling via proximity ligation, sequencing); 10 mM Tris-HCl pH 7.5, 50 mM NaCl, 1 mM DTT, 4% glycerol, room temperature, 30 min; GST-TFs on glutathione beads, 16-mer random dsDNA library, 0.1% formaldehyde crosslink after washing; high values mean tight binding
What all share (conditions): protein: recombinant; tags: N-terminal GST; dsDNA, one strand shown

One assay has as its target T1, ERF (Homo sapiens, UniProt P50548 1-548).
T1 sequence: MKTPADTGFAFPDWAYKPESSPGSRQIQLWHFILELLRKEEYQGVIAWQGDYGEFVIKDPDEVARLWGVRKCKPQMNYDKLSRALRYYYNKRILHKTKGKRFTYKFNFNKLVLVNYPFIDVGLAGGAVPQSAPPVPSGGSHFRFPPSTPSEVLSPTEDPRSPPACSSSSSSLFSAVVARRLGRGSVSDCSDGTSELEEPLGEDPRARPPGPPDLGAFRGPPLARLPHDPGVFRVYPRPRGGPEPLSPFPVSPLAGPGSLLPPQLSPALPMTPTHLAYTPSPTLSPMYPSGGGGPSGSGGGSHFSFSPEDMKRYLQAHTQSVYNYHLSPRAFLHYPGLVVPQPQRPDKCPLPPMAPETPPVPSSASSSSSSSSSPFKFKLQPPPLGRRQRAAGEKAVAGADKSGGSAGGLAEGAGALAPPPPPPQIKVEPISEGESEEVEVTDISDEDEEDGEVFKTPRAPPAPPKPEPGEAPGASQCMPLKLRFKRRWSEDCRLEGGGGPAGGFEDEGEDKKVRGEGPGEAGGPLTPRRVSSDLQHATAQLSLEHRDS
The gist of the method: (§1)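 Pools were built from human transcription factors expressed in yeast as GST fusions, captured on glutathione beads and DNA-barcoded, along with a tag-only sample. Incubation with 200 nmole of a 16-mer random double-stranded DNA library lasted 30 min at room temperature in Tris/NaCl/DTT/glycerol buffer, and was followed by washing, 0.1% formaldehyde crosslinking, proximity ligation, PCR amplification and Illumina NextSeq500 sequencing. Binding signal is the quotient of each hexamer's read frequency for a factor and its frequency for the tag-only sample.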

Another assay addresses T2, ETV3L (Homo sapiens, UniProt Q6ZN32 1-361).
T2 sequence: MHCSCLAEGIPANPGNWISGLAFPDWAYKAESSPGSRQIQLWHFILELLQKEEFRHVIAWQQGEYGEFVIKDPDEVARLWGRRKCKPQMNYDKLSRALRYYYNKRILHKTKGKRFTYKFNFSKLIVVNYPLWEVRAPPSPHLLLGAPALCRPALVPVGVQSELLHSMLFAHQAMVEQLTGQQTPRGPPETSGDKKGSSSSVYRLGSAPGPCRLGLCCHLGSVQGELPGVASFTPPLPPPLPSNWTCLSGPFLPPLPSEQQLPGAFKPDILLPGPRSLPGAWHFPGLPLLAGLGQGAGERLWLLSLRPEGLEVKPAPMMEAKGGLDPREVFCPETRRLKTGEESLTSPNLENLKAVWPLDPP
An outline of the steps: as §1

The next assay has as its target T3, ETS2 (Homo sapiens, UniProt P15036 1-469).
T3 sequence: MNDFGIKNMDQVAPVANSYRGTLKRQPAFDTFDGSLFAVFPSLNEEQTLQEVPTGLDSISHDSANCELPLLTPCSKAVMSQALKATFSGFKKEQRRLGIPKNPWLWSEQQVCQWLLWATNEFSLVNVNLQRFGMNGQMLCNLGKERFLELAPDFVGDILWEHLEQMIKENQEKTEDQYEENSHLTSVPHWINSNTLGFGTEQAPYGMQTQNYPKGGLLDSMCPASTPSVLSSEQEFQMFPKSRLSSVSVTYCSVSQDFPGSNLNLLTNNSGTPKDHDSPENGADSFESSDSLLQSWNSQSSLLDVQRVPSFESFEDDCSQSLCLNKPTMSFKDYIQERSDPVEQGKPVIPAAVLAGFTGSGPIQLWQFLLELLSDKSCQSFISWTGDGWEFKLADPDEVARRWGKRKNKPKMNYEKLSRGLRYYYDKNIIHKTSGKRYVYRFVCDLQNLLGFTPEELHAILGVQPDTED
The gist of the method:
as §1

The target of another assay is T4, SPDEF (Homo sapiens, UniProt O95238 1-335).
T4 sequence: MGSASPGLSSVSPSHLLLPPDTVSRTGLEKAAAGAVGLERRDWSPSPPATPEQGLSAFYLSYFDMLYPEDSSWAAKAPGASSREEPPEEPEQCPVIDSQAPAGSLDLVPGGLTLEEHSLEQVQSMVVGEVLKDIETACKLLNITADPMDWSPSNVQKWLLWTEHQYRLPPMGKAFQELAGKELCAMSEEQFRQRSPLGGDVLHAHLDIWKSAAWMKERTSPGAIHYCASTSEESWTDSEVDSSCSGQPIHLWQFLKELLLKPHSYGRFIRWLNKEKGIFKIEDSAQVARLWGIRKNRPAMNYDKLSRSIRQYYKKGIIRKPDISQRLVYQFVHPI
The gist of the method:
as §1

In another assay the target is T5, ETV7 (Homo sapiens, UniProt Q9Y603 1-341).
T5 sequence: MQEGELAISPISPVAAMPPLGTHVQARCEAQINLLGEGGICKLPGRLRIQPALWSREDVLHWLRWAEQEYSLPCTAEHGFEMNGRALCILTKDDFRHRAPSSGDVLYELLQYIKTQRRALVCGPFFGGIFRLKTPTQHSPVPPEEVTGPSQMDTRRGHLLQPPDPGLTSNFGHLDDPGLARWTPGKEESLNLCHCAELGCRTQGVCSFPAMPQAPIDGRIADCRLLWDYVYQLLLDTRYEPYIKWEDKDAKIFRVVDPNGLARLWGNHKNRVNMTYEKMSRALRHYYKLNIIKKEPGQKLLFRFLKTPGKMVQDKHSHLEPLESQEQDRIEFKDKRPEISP
The gist of the method: as §1

The target in another assay is T6, ELF5 (Homo sapiens, UniProt Q9UKW6-2 1-255).
T6 sequence: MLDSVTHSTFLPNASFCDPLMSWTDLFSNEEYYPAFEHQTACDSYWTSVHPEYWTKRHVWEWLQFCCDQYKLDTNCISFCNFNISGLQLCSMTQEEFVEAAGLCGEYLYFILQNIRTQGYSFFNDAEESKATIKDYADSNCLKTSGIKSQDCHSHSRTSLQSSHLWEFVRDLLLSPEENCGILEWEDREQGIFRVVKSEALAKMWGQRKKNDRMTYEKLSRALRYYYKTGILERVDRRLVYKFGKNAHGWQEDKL
An outline of the steps:
as §1

In a further assay the target is T7, ETV3 (Homo sapiens, UniProt P41162-2 1-143).
T7 sequence: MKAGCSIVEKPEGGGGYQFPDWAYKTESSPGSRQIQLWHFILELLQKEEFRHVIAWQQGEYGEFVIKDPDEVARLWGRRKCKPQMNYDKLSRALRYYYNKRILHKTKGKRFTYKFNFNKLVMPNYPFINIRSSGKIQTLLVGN
The gist of the method: as §1

The target of the next assay is ETV6 (Homo sapiens, UniProt P41212 1-452). An outline of the steps: as §1
Sequence of ETV6 (P41212 whole entry): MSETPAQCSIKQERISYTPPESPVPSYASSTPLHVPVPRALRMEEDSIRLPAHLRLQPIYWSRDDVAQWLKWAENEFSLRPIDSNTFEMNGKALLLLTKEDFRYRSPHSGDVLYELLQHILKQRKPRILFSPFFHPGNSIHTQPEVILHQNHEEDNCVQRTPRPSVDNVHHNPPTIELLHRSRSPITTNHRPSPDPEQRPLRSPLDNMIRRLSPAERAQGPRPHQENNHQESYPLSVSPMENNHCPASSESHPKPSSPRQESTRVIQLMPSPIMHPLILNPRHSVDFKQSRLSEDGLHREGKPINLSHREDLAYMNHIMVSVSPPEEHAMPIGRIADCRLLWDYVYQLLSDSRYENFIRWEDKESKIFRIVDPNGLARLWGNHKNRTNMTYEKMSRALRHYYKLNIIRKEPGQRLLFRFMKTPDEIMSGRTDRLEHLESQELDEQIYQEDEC

As for GCATCC, the binding signal is 1.43 fold enrichment (6-mer frequency, TF over GST control) with ERF; 1.56 fold enrichment (6-mer frequency, TF over GST control) with ETV3L; 1.61 fold enrichment (6-mer frequency, TF over GST control) with ETS2; 2.71 fold enrichment (6-mer frequency, TF over GST control) with SPDEF; 1.43 fold enrichment (6-mer frequency, TF over GST control) in the assay with ETV7; 1.64 fold enrichment (6-mer frequency, TF over GST control) in the assay with ELF5. Besides, the binding signal in the assay with ETV3 was 1.62 fold enrichment (6-mer frequency, TF over GST control); in the assay with ETV6, 1.57 fold enrichment (6-mer frequency, TF over GST control).

CCCTGG: the binding signal with ERF is 1.24 fold enrichment (6-mer frequency, TF over GST control); with ETV3L, 1.16 fold enrichment (6-mer frequency, TF over GST control); with ETS2 it was 1.06 fold enrichment (6-mer frequency, TF over GST control); in the assay with SPDEF it was 1.02 fold enrichment (6-mer frequency, TF over GST control); in the assay with ETV7 it was 1.26 fold enrichment (6-mer frequency, TF over GST control); in the assay with ELF5 it was 1.06 fold enrichment (6-mer frequency, TF over GST control). In addition, the binding signal was 1.13 fold enrichment (6-mer frequency, TF over GST control) with ETV3 and 1.05 fold enrichment (6-mer frequency, TF over GST control) with ETV6.

For the sequence ACCGTC, the binding signal with ERF is 1.25 fold enrichment (6-mer frequency, TF over GST control); in the assay with ETV3L, 1.23 fold enrichment (6-mer frequency, TF over GST control); with ETS2, 1.28 fold enrichment (6-mer frequency, TF over GST control); with SPDEF it was 1.35 fold enrichment (6-mer frequency, TF over GST control); with ETV7, 1.09 fold enrichment (6-mer frequency, TF over GST control); in the assay with ELF5, 1.08 fold enrichment (6-mer frequency, TF over GST control). The binding signal with ETV3 is 1.2 fold enrichment (6-mer frequency, TF over GST control); with ETV6, 1.21 fold enrichment (6-mer frequency, TF over GST control).

With CCTGTG, the binding signal with ERF is 1.08 fold enrichment (6-mer frequency, TF over GST control); in the assay with ETV3L, 1.02 fold enrichment (6-mer frequency, TF over GST control); with ETS2, 1.03 fold enrichment (6-mer frequency, TF over GST control); with SPDEF, 1.02 fold enrichment (6-mer frequency, TF over GST control); with ETV7, 1.07 fold enrichment (6-mer frequency, TF over GST control); in the assay with ELF5 it was 1.06 fold enrichment (6-mer frequency, TF over GST control). Moreover, the binding signal was 1.07 fold enrichment (6-mer frequency, TF over GST control) in the assay with ETV3 and 1.06 fold enrichment (6-mer frequency, TF over GST control) with ETV6.

Take ACGTTA: the binding signal is 1.17 fold enrichment (6-mer frequency, TF over GST control) with ERF; 1.12 fold enrichment (6-mer frequency, TF over GST control) in the assay with ETV3L; 1.15 fold enrichment (6-mer frequency, TF over GST control) with ETS2; 1.06 fold enrichment (6-mer frequency, TF over GST control) with SPDEF; 1.09 fold enrichment (6-mer frequency, TF over GST control) with ETV7; 1.06 fold enrichment (6-mer frequency, TF over GST control) with ELF5. Besides, the binding signal in the assay with ETV3 was 1.16 fold enrichment (6-mer frequency, TF over GST control); in the assay with ETV6, 1.12 fold enrichment (6-mer frequency, TF over GST control).

TGGTCC: the binding signal with ERF was 1.19 fold enrichment (6-mer frequency, TF over GST control); in the assay with ETV3L, 1.1 fold enrichment (6-mer frequency, TF over GST control); with ETS2, 1.23 fold enrichment (6-mer frequency, TF over GST control); with SPDEF, 1.26 fold enrichment (6-mer frequency, TF over GST control); with ETV7, 1.18 fold enrichment (6-mer frequency, TF over GST control); with ELF5, 1.19 fold enrichment (6-mer frequency, TF over GST control). For the same sequence, the binding signal with ETV3 was 1.28 fold enrichment (6-mer frequency, TF over GST control); with ETV6 it was 1.18 fold enrichment (6-mer frequency, TF over GST control).

TATCTA: the binding signal with ERF is 1.27 fold enrichment (6-mer frequency, TF over GST control); with ETV3L it was 1.18 fold enrichment (6-mer frequency, TF over GST control); with ETS2, 1.26 fold enrichment (6-mer frequency, TF over GST control); with SPDEF, 1.23 fold enrichment (6-mer frequency, TF over GST control); with ETV7, 1.26 fold enrichment (6-mer frequency, TF over GST control); in the assay with ELF5, 1.18 fold enrichment (6-mer frequency, TF over GST control). Besides, the binding signal in the assay with ETV3 is 1.29 fold enrichment (6-mer frequency, TF over GST control); with ETV6, 1.28 fold enrichment (6-mer frequency, TF over GST control).

In the case of GACCTA, the binding signal was 1.09 fold enrichment (6-mer frequency, TF over GST control) with ERF; 1.31 fold enrichment (6-mer frequency, TF over GST control) with ETV3L; 1.19 fold enrichment (6-mer frequency, TF over GST control) in the assay with ETS2; 1.13 fold enrichment (6-mer frequency, TF over GST control) with SPDEF; 1.2 fold enrichment (6-mer frequency, TF over GST control) with ETV7; 1.15 fold enrichment (6-mer frequency, TF over GST control) in the assay with ELF5. Besides, the binding signal with ETV3 was 1.07 fold enrichment (6-mer frequency, TF over GST control); with ETV6, 1.22 fold enrichment (6-mer frequency, TF over GST control).

The record behind these values is paper PMC7862700, “An all-to-all approach to the identification of sequence-specific readers for epigenetic DNA modifications on cytosine”.
